# Assays:
# Experiment in all cases: DAPPL (digital affinity profiling via proximity ligation, sequencing); 10 mM Tris-HCl pH 7.5, 50 mM NaCl, 1 mM DTT, 4% glycerol, room temperature, 30 min; GST-TFs on glutathione beads, 16-mer random dsDNA library, 0.1% formaldehyde crosslink after washing; high values mean tight binding
# Conditions in all cases: protein: recombinant; tags: N-terminal GST; dsDNA, one strand shown
# [1] = molecular target: T1, FEV (Homo sapiens, UniProt Q99581 1-238)
# T1 sequence: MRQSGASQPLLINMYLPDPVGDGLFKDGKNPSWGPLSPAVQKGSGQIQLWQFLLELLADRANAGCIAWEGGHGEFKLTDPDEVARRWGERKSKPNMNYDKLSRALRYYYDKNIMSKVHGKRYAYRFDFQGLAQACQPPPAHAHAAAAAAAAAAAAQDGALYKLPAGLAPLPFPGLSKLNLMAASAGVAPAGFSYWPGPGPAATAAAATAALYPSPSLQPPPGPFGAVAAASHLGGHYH
# How it was run: (§1)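 Sequencing on an Illumina NextSeq500 followed washing, crosslinking with 0.1% formaldehyde, proximity ligation (BsaI/T4 ligase, 1 h, 37 °C) and PCR amplification of pools that had been incubated for 30 min at room temperature with 200 nmole of a random double-stranded 16-mer DNA library in Tris/NaCl/DTT/glycerol buffer. Each pool held DNA-barcoded human transcription factors, expressed in yeast as GST fusions and captured on glutathione beads, plus a tag-only sample. Binding signal is a hexamer's read frequency for a factor divided by its frequency in the tag-only sample.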
# [2] = molecular target: ETV5 (Homo sapiens, UniProt P41161 1-510)
# How it was run: as §1
# [3] = molecular target: T2, SPIC (Homo sapiens, UniProt Q8N5J4 1-248)
# T2 sequence: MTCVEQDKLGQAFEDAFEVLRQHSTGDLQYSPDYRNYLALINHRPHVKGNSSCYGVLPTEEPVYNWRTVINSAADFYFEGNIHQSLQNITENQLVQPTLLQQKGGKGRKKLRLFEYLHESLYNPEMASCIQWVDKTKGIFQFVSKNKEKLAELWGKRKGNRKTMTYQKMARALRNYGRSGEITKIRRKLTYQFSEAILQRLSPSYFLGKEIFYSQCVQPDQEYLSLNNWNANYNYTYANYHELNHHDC
# How it was run: as §1
# [4] = molecular target: ELF4 (Homo sapiens, UniProt Q99607 1-663)
# How it was run: as §1
# [5] = molecular target: T3, ELK4 (Homo sapiens, UniProt P28324-2 1-405)
# T3 sequence: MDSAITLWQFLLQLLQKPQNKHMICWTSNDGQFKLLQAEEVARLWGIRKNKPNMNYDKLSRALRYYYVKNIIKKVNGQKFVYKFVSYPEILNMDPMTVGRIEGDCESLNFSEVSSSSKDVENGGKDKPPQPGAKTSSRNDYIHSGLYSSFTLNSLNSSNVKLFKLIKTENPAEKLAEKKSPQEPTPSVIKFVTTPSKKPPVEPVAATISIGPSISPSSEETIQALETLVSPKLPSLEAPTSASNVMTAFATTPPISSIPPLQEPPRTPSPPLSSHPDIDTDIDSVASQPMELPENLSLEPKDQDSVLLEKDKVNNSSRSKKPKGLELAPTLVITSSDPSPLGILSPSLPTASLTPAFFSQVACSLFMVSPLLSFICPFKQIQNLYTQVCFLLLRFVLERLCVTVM
# How it was run: as §1
# [6] = molecular target: T4, ETV2 (Homo sapiens, UniProt O00321 1-342)
# T4 sequence: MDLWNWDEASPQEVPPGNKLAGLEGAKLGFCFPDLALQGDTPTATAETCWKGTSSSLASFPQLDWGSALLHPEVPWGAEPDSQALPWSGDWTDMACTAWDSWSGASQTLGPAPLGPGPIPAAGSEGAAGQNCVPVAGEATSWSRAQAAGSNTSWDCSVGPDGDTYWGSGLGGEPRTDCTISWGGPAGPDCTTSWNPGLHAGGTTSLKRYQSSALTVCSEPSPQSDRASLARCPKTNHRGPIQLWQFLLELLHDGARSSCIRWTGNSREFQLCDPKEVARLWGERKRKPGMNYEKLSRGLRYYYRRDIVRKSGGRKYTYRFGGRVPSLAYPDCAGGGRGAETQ
# How it was run: as §1
# [7] = molecular target: ETV1 (Homo sapiens, UniProt P50549 1-477)
# How it was run: as §1
# [8] = molecular target: T5, ERF (Homo sapiens, UniProt P50548 1-548)
# T5 sequence: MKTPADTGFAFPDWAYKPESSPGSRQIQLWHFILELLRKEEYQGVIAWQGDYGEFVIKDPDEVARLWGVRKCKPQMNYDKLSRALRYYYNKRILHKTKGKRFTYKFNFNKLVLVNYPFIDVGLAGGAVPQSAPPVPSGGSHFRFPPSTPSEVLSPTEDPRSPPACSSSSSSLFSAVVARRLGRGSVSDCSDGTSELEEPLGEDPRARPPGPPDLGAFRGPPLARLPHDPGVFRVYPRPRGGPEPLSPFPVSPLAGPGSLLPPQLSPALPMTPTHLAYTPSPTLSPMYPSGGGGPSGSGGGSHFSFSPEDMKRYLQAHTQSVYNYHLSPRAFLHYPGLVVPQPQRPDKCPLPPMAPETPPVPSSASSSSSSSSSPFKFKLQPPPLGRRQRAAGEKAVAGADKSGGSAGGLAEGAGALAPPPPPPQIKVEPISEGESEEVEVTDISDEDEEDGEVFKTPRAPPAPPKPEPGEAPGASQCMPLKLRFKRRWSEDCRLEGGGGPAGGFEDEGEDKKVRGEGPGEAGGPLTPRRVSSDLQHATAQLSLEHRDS
# How it was run: as §1
# [9] = molecular target: T6, ETV3L (Homo sapiens, UniProt Q6ZN32 1-361)
# T6 sequence: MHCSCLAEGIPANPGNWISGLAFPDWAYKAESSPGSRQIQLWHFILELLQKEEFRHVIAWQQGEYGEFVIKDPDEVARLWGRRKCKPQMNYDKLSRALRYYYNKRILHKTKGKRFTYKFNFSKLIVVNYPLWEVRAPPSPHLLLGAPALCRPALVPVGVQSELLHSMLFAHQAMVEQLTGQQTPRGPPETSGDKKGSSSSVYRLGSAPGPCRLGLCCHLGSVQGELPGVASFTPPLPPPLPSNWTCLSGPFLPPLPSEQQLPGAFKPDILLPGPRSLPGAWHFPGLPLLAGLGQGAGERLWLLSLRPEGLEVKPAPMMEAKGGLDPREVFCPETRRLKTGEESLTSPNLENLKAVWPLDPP
# How it was run: as §1
# [10] = molecular target: T7, ETS2 (Homo sapiens, UniProt P15036 1-469)
# T7 sequence: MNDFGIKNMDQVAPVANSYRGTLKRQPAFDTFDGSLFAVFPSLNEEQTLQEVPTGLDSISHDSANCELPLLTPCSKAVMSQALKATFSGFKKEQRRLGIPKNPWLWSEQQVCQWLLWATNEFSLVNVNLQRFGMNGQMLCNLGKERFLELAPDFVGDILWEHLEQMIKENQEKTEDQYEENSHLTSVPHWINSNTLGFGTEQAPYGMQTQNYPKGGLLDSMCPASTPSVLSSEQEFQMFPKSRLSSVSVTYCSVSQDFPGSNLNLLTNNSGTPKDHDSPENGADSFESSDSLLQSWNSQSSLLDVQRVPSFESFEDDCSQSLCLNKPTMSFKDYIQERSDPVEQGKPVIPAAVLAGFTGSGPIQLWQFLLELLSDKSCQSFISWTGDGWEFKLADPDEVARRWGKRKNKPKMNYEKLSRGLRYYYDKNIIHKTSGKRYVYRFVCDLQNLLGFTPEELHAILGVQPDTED
# How it was run: as §1
# [11] = molecular target: T8, SPDEF (Homo sapiens, UniProt O95238 1-335)
# T8 sequence: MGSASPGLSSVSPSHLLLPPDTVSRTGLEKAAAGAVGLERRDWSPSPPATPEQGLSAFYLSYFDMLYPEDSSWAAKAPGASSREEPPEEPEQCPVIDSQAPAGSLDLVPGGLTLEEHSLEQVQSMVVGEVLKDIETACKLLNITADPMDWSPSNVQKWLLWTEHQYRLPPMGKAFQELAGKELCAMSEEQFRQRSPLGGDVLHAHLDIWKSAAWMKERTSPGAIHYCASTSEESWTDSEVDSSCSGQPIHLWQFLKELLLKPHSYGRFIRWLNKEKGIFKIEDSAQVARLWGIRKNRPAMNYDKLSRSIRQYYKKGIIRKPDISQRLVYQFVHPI
# How it was run: as §1
# [12] = molecular target: T9, ETV7 (Homo sapiens, UniProt Q9Y603 1-341)
# T9 sequence: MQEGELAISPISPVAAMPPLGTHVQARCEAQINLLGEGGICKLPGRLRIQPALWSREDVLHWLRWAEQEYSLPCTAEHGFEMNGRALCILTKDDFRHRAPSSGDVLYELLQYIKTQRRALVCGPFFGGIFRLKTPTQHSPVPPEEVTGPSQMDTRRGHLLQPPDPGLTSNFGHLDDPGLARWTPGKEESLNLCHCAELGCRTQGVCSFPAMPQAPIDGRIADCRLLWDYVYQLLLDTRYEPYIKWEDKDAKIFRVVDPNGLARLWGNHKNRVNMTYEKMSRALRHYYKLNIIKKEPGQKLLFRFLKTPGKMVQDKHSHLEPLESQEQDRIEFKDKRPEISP
# How it was run: as §1
# [13] = molecular target: T10, ELF5 (Homo sapiens, UniProt Q9UKW6-2 1-255)
# T10 sequence: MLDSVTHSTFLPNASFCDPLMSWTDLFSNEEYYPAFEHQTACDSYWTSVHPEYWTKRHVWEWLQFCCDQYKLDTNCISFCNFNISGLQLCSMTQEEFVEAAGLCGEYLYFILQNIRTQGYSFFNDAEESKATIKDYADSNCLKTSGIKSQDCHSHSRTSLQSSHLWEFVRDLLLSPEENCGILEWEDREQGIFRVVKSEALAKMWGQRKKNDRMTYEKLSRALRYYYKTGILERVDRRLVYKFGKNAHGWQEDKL
# How it was run: as §1
# [14] = molecular target: T11, ETV3 (Homo sapiens, UniProt P41162-2 1-143)
# T11 sequence: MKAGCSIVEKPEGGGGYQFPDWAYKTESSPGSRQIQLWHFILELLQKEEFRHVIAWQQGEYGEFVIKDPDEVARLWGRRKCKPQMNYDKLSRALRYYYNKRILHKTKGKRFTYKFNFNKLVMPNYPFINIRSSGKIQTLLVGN
# How it was run: as §1
# [15] = molecular target: ETV6 (Homo sapiens, UniProt P41212 1-452)
# How it was run: as §1
# [16] = molecular target: CRX (Homo sapiens, UniProt O43186 1-299)
# How it was run: as §1
# Sequence of ELF4 (Q99607 whole entry): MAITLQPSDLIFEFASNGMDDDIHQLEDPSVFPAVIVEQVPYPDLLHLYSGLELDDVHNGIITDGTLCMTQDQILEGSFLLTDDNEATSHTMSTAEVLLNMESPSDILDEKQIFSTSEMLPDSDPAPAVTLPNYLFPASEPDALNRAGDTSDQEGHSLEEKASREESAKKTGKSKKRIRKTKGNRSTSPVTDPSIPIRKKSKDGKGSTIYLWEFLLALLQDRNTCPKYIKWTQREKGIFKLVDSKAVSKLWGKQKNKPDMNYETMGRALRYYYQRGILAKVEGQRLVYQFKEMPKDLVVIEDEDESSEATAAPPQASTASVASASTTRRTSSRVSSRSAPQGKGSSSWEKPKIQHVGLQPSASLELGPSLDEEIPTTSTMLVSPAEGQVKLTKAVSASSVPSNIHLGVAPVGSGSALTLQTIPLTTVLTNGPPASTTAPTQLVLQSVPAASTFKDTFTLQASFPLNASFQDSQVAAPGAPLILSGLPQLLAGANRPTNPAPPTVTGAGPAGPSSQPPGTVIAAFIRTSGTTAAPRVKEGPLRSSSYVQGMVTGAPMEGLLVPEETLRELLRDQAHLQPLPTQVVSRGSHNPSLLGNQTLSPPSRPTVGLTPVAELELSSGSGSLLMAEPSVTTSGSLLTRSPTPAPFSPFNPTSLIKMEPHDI
# Sequence of ETV5 (P41161 whole entry): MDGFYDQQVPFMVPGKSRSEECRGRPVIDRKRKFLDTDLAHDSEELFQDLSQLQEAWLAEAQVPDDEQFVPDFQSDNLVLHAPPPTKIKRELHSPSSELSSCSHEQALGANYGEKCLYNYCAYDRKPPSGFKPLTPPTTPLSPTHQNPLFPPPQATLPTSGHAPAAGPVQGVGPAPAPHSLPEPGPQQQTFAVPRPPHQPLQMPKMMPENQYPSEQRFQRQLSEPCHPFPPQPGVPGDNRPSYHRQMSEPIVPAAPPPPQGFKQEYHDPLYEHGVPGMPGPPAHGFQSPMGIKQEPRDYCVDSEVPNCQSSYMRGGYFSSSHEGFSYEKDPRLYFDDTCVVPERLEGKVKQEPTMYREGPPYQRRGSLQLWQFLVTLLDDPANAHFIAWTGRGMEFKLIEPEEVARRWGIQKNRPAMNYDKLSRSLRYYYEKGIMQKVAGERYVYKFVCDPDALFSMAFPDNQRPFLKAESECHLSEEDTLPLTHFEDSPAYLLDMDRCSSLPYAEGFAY
# Sequence of ETV6 (P41212 whole entry): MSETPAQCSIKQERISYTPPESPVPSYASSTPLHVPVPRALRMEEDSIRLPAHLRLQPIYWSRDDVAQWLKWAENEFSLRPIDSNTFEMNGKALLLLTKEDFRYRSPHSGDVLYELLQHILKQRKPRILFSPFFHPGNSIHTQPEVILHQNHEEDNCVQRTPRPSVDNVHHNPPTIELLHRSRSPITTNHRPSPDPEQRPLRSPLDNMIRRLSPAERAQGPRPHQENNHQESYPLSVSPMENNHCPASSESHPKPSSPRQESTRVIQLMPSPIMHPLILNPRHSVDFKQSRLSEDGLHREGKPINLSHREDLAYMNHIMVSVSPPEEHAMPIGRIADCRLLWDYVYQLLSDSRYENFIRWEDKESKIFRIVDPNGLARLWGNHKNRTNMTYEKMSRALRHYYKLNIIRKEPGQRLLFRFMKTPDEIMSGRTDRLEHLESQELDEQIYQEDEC
# Sequence of ETV1 (P50549 whole entry): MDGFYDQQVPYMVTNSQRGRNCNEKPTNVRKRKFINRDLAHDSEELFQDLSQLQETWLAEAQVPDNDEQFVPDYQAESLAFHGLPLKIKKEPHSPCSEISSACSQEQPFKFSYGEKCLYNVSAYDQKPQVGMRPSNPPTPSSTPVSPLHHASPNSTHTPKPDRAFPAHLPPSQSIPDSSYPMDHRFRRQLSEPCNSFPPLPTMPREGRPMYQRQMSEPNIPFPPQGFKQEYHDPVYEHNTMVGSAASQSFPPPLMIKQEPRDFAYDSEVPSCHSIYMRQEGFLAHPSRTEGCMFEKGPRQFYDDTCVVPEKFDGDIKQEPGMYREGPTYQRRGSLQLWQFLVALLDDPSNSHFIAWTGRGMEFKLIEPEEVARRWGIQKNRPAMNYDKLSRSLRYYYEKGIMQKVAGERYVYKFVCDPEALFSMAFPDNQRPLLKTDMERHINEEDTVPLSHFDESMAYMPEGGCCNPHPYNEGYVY
# Sequence of CRX (O43186 whole entry): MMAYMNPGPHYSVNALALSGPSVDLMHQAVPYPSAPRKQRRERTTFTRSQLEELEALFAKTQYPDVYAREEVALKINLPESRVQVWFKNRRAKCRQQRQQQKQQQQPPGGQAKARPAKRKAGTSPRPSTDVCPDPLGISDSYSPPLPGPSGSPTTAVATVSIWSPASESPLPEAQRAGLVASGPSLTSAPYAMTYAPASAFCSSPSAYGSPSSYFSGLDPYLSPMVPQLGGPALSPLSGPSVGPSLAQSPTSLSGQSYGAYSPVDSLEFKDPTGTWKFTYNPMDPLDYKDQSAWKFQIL
Sequence,binding signal [1],binding signal [2],binding signal [3],binding signal [4],binding signal [5],binding signal [6],binding signal [7],binding signal [8],binding signal [9],binding signal [10],binding signal [11],binding signal [12],binding signal [13],binding signal [14],binding signal [15],binding signal [16]
ATGTGT,"1.02 fold enrichment (6-mer frequency, TF over GST control)","1.16 fold enrichment (6-mer frequency, TF over GST control)","1.17 fold enrichment (6-mer frequency, TF over GST control)","1.08 fold enrichment (6-mer frequency, TF over GST control)","1.05 fold enrichment (6-mer frequency, TF over GST control)","1.11 fold enrichment (6-mer frequency, TF over GST control)","1.18 fold enrichment (6-mer frequency, TF over GST control)","1.15 fold enrichment (6-mer frequency, TF over GST control)","1.1 fold enrichment (6-mer frequency, TF over GST control)","1.17 fold enrichment (6-mer frequency, TF over GST control)","1.23 fold enrichment (6-mer frequency, TF over GST control)","1.09 fold enrichment (6-mer frequency, TF over GST control)","1.04 fold enrichment (6-mer frequency, TF over GST control)","1.01 fold enrichment (6-mer frequency, TF over GST control)","1.12 fold enrichment (6-mer frequency, TF over GST control)",–
GCGCCC,"1.08 fold enrichment (6-mer frequency, TF over GST control)","1.04 fold enrichment (6-mer frequency, TF over GST control)","1.01 fold enrichment (6-mer frequency, TF over GST control)","1.19 fold enrichment (6-mer frequency, TF over GST control)","1.02 fold enrichment (6-mer frequency, TF over GST control)","1.02 fold enrichment (6-mer frequency, TF over GST control)","1.05 fold enrichment (6-mer frequency, TF over GST control)","1.18 fold enrichment (6-mer frequency, TF over GST control)","1.2 fold enrichment (6-mer frequency, TF over GST control)","1.05 fold enrichment (6-mer frequency, TF over GST control)","1.13 fold enrichment (6-mer frequency, TF over GST control)",–,–,"1.2 fold enrichment (6-mer frequency, TF over GST control)","1.03 fold enrichment (6-mer frequency, TF over GST control)",–
TGCCTA,"1.05 fold enrichment (6-mer frequency, TF over GST control)","1 fold enrichment (6-mer frequency, TF over GST control)","1.18 fold enrichment (6-mer frequency, TF over GST control)","1.09 fold enrichment (6-mer frequency, TF over GST control)","1.24 fold enrichment (6-mer frequency, TF over GST control)","1.17 fold enrichment (6-mer frequency, TF over GST control)",–,"1.09 fold enrichment (6-mer frequency, TF over GST control)","1.16 fold enrichment (6-mer frequency, TF over GST control)","1.16 fold enrichment (6-mer frequency, TF over GST control)","1.03 fold enrichment (6-mer frequency, TF over GST control)","1.01 fold enrichment (6-mer frequency, TF over GST control)","1 fold enrichment (6-mer frequency, TF over GST control)","1.07 fold enrichment (6-mer frequency, TF over GST control)","1.07 fold enrichment (6-mer frequency, TF over GST control)","1.08 fold enrichment (6-mer frequency, TF over GST control)"
CATGGG,–,"1.01 fold enrichment (6-mer frequency, TF over GST control)","1.05 fold enrichment (6-mer frequency, TF over GST control)","1 fold enrichment (6-mer frequency, TF over GST control)","1.02 fold enrichment (6-mer frequency, TF over GST control)","1.04 fold enrichment (6-mer frequency, TF over GST control)",–,"1.01 fold enrichment (6-mer frequency, TF over GST control)","1.14 fold enrichment (6-mer frequency, TF over GST control)",–,–,"1.03 fold enrichment (6-mer frequency, TF over GST control)","1.04 fold enrichment (6-mer frequency, TF over GST control)",–,"1.01 fold enrichment (6-mer frequency, TF over GST control)",–
